Measured values published in paper PMC9574860, “Chemical Toolkit for PARK7: Potent, Selective, and High-Throughput” (Journal of Medicinal Chemistry, 2022).
Out of some 7,900 compounds screened, about 400 (5.1%) showed an effect of 50% or more. The sample as a whole holds a higher share of strong results than the screen did.

biological target: Parkinson's disease protein 7 (PARK7/DJ1) (human, UniProt Q99497); experiment: primary screen, percent inhibition; read as competition with a fluorescent probe by fluorescence polarization; higher = more effect of the substance; conditions: 100 µM
Outline: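 Covalent fragments at 100 μM final were incubated 2 h with 0.2 μM PARK7, then 20 nM probe JYQ-107 added for a further 2 h. Fluorescence polarization read at 480/520 nm; relative FP loss versus reference controls gave remaining enzyme activity.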

Sequence of Parkinson's disease protein 7 (PARK7/DJ1) (Q99497 whole entry, looked up, the tested form may be a part): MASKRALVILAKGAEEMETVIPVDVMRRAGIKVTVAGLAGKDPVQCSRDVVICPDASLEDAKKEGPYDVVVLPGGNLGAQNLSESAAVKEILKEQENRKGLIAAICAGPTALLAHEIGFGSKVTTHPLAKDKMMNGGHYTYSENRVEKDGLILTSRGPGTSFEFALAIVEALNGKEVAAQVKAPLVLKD

Row | Structure (SMILES) | Inhibition %
1 | C=CC(=O)NC(NC(=O)C=C)c1ccccc1F | 14.4%
2 | Cc1cc(S(N)(=O)=O)cc(NC(=O)CCl)c1C | 2.37%
3 | C=CC(=O)N1CC(C(C)C)c2ccccc21 (stereo not drawn) | 5.57%
4 | CN(CC(=O)Nc1cccc(Cl)c1)C(=O)CCl | 93.8%
5 | N#Cc1cc(Cl)ccn1 | 52.6%
6 | O=C(CCl)c1ccc2[nH]c(=O)oc2c1 | 2.68%
7 | N#Cc1cccc(F)n1 | 4.58%
8 | C=CC(=O)N1CCC[C@@H]2O[C@H](c3ccccc3)C[C@@H]21 (racemic) | 5.3%
9 | O=C(CCl)NCC(=O)N1CCCC1 | 2.12%
10 | Cc1cc(C=C(C#N)C(=O)N2CCC2)c(C)n1CC(C)C | -2.1%
11 | O=C(NCC1CCCC1)n1ccnc1 | 40.7%
12 | O=C(O)c1cccnc1S | 5.3%
13 | Cl.O=S(=O)(F)CCNc1ccc(F)cc1 | 36.8%
14 | O=C(NCCc1ccc(F)cc1)n1ccnc1 | 12.7%
15 | COC(=O)c1ccc(Oc2ccc(C#N)nc2)cc1 | 6.29%
16 | Cc1ccc(N)cc1B1OC(C)(C)C(C)(C)O1 | 14.1%
17 | C=CC(=O)NCC(=O)NC1(C)CCCCC1 | 13.6%
18 | N#Cc1ncccc1Cl | 0.27%
19 | C=CS(=O)(=O)Nc1ccccc1 | 6.78%
20 | Cc1ccc(-c2nnc(SC3CC(C)OC3=O)o2)cc1 (stereo not drawn) | 7.51%
21 | O=S(=O)(F)c1ccc(S(=O)(=O)F)cc1 | 7.58%
22 | C=CC(=O)Nc1cccc(NC(C)=O)n1 | -0.654%
23 | O=S(=O)(F)c1ccc(S(=O)(=O)Nc2nccs2)cc1 | 64%
24 | CCOC(=O)N1CCN(C(=O)CCl)CC1 | 67.8%
25 | O=C(CCl)Nc1cc(F)cc(F)c1 | 14.6%
26 | CC(=O)Nc1ccc(OC(=O)N2CCCC2)cc1 | 8.48%

Row | Structure (SMILES) | Inhibition %
27 | Cc1nn(C)c(Cl)c1C=CC(=O)N1CCC(N)C1.Cl (stereo not drawn) | 17.1%
28 | CC1CC(Sc2nnc(-c3ccco3)o2)C(=O)O1 (stereo not drawn) | 1.96%
29 | CC1CC(Sc2ccccc2F)C(=O)O1 (stereo not drawn) | -0.183%
30 | C=CC(=O)NC(C)c1csnn1 (stereo not drawn) | 10%
31 | Cn1nccc1NS(=O)(=O)c1cccc(S(=O)(=O)F)c1 | 89.5%
32 | C=CC(=O)N1CC(C)(C)C1c1cccs1 (stereo not drawn) | 8.35%
33 | COc1ccc(CN2CCN(C(=O)CCl)CC2)cc1.Cl | 10.6%
34 | N#Cc1ccc(N2CC(O)CC2c2cccc(F)c2)cn1 (stereo not drawn) | 3.63%
35 | COc1ccc(NS(=O)(=O)C=Cc2ccccc2)cc1 | 1.18%
36 | O=C(CCl)N1CCN(C(=O)CCl)CC1 | 36.5%
37 | C=CC(=O)NCC1=CCOCC1 | 6.41%
38 | Cc1cc(S(=O)(=O)F)ccc1C(=O)O | 85.1%
39 | CS(=O)(=O)c1ccccc1NC(=O)CCl | 11.4%
40 | C=CC(=O)Nc1c(C)nn(C)c1N1CCC1 | 87.1%
41 | CC1CC(C)CC2(C1)NC(=O)N(CCC1OCCO1)C2=O (stereo not drawn) | 2.2%
42 | Cc1ccccc1CCNC(=O)n1ccnc1 | 101%
43 | C=CC(=O)N1CCN(c2c(F)cccc2OC)CC1 | 12%
44 | O=C(CCl)N1CCCC1=O | 79.2%
45 | CCC1(C(=O)Nc2cccc(S(=O)(=O)F)c2)CCC1 | 93.8%
46 | CN(C(=O)CCl)C1CCS(=O)(=O)C1 (stereo not drawn) | 8.14%
47 | O=C(CN1CCSC1=O)NC1CCN2CCCCC12 (stereo not drawn) | 10.2%
48 | O=C(O)c1ccc(CCCl)cc1 | 8.12%
49 | O=C(c1cc(F)cc(F)c1)N1CCCCC1C1OCCO1 (stereo not drawn) | 3.28%
50 | O=C(CCl)N1CCc2cc([N+](=O)[O-])ccc21 | 5.06%
51 | CC1(C)OB(c2ccc(F)cc2[N+](=O)[O-])OC1(C)C | 3.67%
52 | Cc1cc(C=C(C#N)C(N)=O)c(C)n1Cc1ccco1 | 7.44%

Row | Structure (SMILES) | Inhibition %
53 | C=CC(=O)Nc1cccc2c1CCN(S(C)(=O)=O)C2 | 3.82%
54 | O=C(CSC(F)(F)F)Nc1cccc(S(=O)(=O)F)c1 | 99.8%
55 | C=CC(=O)NCC1(C)CCOC2(CCC2)C1 (stereo not drawn) | 13.5%
56 | O=C(CCl)Nc1ccc(C(=O)O)cc1 | 25.9%
57 | C=CC(=O)NC1CCC2(CC1)CC2(F)F (stereo not drawn) | 3.45%
58 | C=CC(=O)NCc1nc2c(s1)COCC2 | 5.36%
59 | C=CC(=O)Nc1cc(NC(=O)C2CCC2)ccc1F | 19.5%
60 | CC1CCC(N(C(=O)CCl)C2CC2)CC1 (stereo not drawn) | 74.1%
61 | C=CC(=O)NCCCc1cnn(C)n1 | 5.99%
62 | C=CC(=O)NC1CCCc2c1cnn2C (stereo not drawn) | 6.84%
63 | C=CC(=O)N1CCN(c2ncccn2)CC1 | 9.58%
64 | Cc1cc(OC(F)F)ccc1B1OC(C)(C)C(C)(C)O1 | 3.76%
65 | CNC(=O)c1cc(C(=O)CCl)cn1C | 5.61%
66 | N#Cc1ncn(Cc2c(F)cccc2Cl)n1 | 0.988%
67 | C=CC(=O)N1CCN(C(=O)CN2C(=O)CCC2=O)CC1 | 6.08%
68 | O=C(CCl)N1CCN(c2ccccc2[N+](=O)[O-])CC1 | 80.7%
69 | COC(=O)c1ccc(Cl)c(S(=O)(=O)F)c1 | 9.08%
70 | Cl.Cl.NC1CCN(C2CCOC2=O)CC1 (stereo not drawn) | 5.74%
71 | C=CC(=O)NC1CSC1(C)C (stereo not drawn) | 6.84%
72 | CC1CC(Sc2cnccn2)C(=O)O1 (stereo not drawn) | 48.8%
73 | C=CC(=O)N(Cc1cccc(-c2cccnc2)c1)C1CC1 | 12.4%
74 | N#Cc1nc(N2CC[C@H](O)C2)ccc1Cl | 9.73%
75 | C=CC(=O)Nc1ccc2c(c1)N(C)CCO2 | 52.4%
76 | C=CC(=O)NC(C)(C)c1noc(C(C)(C)C)n1 | 17.1%
77 | Cl.ClCCc1nc2ccccc2[nH]1 | 3.05%
78 | N#Cc1ncn(Cc2ccc(F)cc2Cl)n1 | 0.898%

Row | Structure (SMILES) | Inhibition %
79 | O=C(CCl)Nc1ccc(Cl)cc1C(=O)O | 52.4%
80 | Cc1nn(C)c(Cl)c1Cn1c(-c2ccccc2)noc1=O | 3.8%
81 | COc1ccc(NC(=O)NC(=O)CCl)cc1 | 1.55%
82 | CC(C)(C)C(=O)NCc1ccc(C(=O)CCl)s1 | 76.2%
83 | N#Cc1nccn1Cc1cc(F)cc(F)c1 | 5.08%
84 | Cc1cc(C(=O)CCl)c(C)n1CC1CCCO1 (stereo not drawn) | 3.43%
85 | FC(F)(F)c1cccc(C2CO2)c1 (stereo not drawn) | 2.09%
86 | C=CC(=O)N1CCN2CCOCC2C1 (stereo not drawn) | 8.35%
87 | N#Cc1cnc(OCC(F)(F)F)cn1 | 4.9%
88 | Cl.ClCCN1CC2CCC(C1)O2 | 3.05%
89 | CC1CC(Sc2ncnc3ccccc23)C(=O)O1 (stereo not drawn) | 4.79%
90 | C=CC(=O)Nc1ccc2nc(C(F)(F)F)oc2c1 | 20.1%
91 | CC1(C)OB(c2ccc3ccc(N)cc3c2)OC1(C)C | 86.8%
92 | N#Cc1cc(F)ccn1 | 5.03%
93 | CC(c1ccc(F)cc1)N(C)C(=O)CCl (stereo not drawn) | 96.3%
94 | O=C(CCl)Nc1cc(C(F)(F)F)ccc1-n1cncn1 | 32.5%
95 | Cl.O=C(CCl)c1c[nH]c2ncccc12 | 10.6%
96 | CCC(NC(=O)CCl)c1ccc(Cl)cc1 (stereo not drawn) | 14.1%
97 | Cc1sc(NC(=O)CCl)c(C#N)c1C | 9.37%
98 | CCc1nc(C(C#N)=Cc2cnn(C)c2)sc1C | 2.61%
99 | O=C(c1ccccc1)N1CC(S(=O)(=O)F)C1 | 35.6%
100 | O=C1Cc2cc(C(=O)CCl)ccc2N1 | 81.4%
101 | CS(=O)(=O)NCCc1ccc(C(=O)CCl)s1 | 97.6%
102 | O=C(CCl)c1ccc(Cl)s1 | 94.6%
103 | O=C(CCl)NCc1ccc(-c2ccc(Cl)cc2)o1 | 18.1%
104 | Cc1cc(C)n(S(=O)(=O)N2CCCCC2)n1 | 7.02%

Row | Structure (SMILES) | Inhibition %
105 | O=C(CCl)Nc1ccc(F)c(Cl)c1 | 21.3%
106 | CCc1cnccc1C(=O)N1CCCC(C2OCCO2)C1 (stereo not drawn) | 12.5%
107 | COc1ccccc1CNC(=O)n1ccnc1 | 5.2%
108 | Cc1nc(C)c(C=C(C#N)C(=O)NC(C)C)o1 | 3.38%
109 | O=C1OCCC1Sc1ncnc2sccc12 (stereo not drawn) | 6.21%
110 | CN(Cc1cc(Cl)cc(Cl)c1)C(=O)CCl | 32.4%
111 | CC1(C)C(=O)Nc2ccc(C(=O)CCl)cc21 | 32.9%
112 | COc1cc(S(=O)(=O)n2cccn2)c(C)cc1C | 5.05%
113 | O=C(CCl)Nc1cc2c(cc1[N+](=O)[O-])OCCCO2 | 3.15%
114 | C=CC(=O)N1CCN(Cc2ccon2)CC1 | 4.28%
115 | O=C(CCl)N1CCCc2ccccc21 | 69.2%
116 | Cc1ccc(-n2cnc(Cl)c2C#N)cc1 | 6.79%
117 | O=C1OCCC1Sc1nnc(-c2cccs2)o1 (stereo not drawn) | 21.8%
118 | COc1ccc(NC(=O)CCl)cc1S(=O)(=O)N(C)C | 9.41%
119 | O=S(=O)(F)c1cccc(CO)c1 | 96.8%
120 | Clc1ccccc1COCC1CO1 (stereo not drawn) | 9.97%
121 | Cc1nn(-c2ccccc2)c(O)c1C(=O)CCl | 64.4%
122 | N#CSc1ccc(NC(=O)CCl)c(Cl)c1 | 55.8%
123 | Cc1ccc(NC(=O)C(C#N)=Cc2cn(C)cn2)c(C)c1 | 10.3%
124 | CC1(C2CC2)CCN(c2cncc(C#N)n2)CC1 | 6.7%
125 | Cn1cc(C(=O)CCl)cc1C(N)=O | 0.329%
126 | O=C(CCl)Nc1ccc2c(c1)OCO2 | 46.5%
127 | O=C(CN1CCSC1=O)Nc1cn[nH]c1 | 11.7%
128 | O=C(CCl)N1CCN(C(=O)c2cccs2)CC1 | 40.3%
129 | CC(C)Cn1c(N)c(C(=O)CCl)c(=O)n(C)c1=O | 6.06%
